{"source": "PubChem BioAssay (EPA / NIEHS)", "note": "Records with an inconclusive call do not appear. Activity calls are given as the source filed them. How the source made its calls: active means hit-call score of the fitted dose curve at least 0.9, where 1 is the maximum; inconclusive means response in the unintended direction; inactive means score below 0.9.", "data": [{"test": "TOX21_p53_BLA_p5_viability: Viability Assessment in the Tox21 HCT-116 p53 Agonism Beta-lactamase Assay, Phase 5 (AID 2283600)", "from_the_text": "TOX21_p53_BLA_p5 is a cell-based, single-readout assay that uses HCT116, a human intestinal cell line, […] in a 1536-well plate.TOX21_p53_BLA_p5_viability is an assay readout measuring cellular ATP content and detected with CellTiter-Glo Luciferase-coupled ATP quantitation.TOX21_p53_BLA_p5_viability used a type of viability reporter where loss-of-signal activity can be used to understand changes in the cell viability. Furthermore, this assay endpoint can be referred to as a secondary readout, because this assay has produced multiple assay endpoints where this one serves a viability function. To generalize the intended target to other relatable targets, this assay endpoint is annotated to the cell cycle intended target family, where the subfamily is cytotoxicity.\nThawing Method: Place 14 mL of pre-warmed thaw medium into a 15 mL of conical tub. Remove the vial of cells to be thawed from liquid nitrogen and thaw rapidly by placing at 37C in a water bath with gentle agitation for 1-2 minutes. Decontaminate the vial by wiping with 70% ethanol before opening in a biological safety cabinet. Transfer the vial contents drop-wise into 14 mL of thaw medium in a sterile 15-mL conical tub. Centrifuge cells at 900 rpm for 4 minutes and resuspend in thaw medium. Transfer contents to the T75 tissue culture flask containing Thaw Medium and place flask in a humidified 37C/5% CO2 incubator. Switch to growth medium at first passage.Propagation Method: Aspirate medium, rinse once in DPBS, add 0.25% Trypsin/EDTA and swirl to coat the cell evenly. Add an equal volume of Growth Medium to inactivate Trypsin after 2-3 minutes incubation at 37C. Centrifuge cells at 900 rpm for 4 minutes and resuspend in growth medium. Cell should be passage or fed at least twice a week.Assay Protocol: Harvest cells from culture in growth medium and resuspend in assay medium. 2.2 Dispense 4000 cells/5 uL/well into 1536-well black/clear bottom plates using a Multidrop dispenser. After the cells were incubated at 37C for 5 hours, 23 nL of compounds dissolved in DMSO were transferred to the assay plate by a PinTool resulting in a 217-fold dilution. Incubate the plates for 16 hours at 37C, 5% CO2. Add 1 uL of 6X LiveBLAzer FRET B/G (CCF4-AM) Substrate Mixture to each well using a BioRAPTR dispenser and incubate the plates at room temperature for 2 hours. Measure fluorescence intensity at 460 and 530 nm emission and 405 nm excitation by an Envision detector. Data is expressed as the ratio of 460nm/530nm emissions. Add 4 uL of Cell-titer Glo to each well using BioRAPTR and incubate the plates at room temperature for […]. For cell viability readout that measures cytotoxicity, 4 ul/well of CellTiter-Glo reagent was added into the assay plates using a Flying Reagent Dispenser. After 30 min incubation at room temperature, the luminescence intensity in the plates was measured using a ViewLux plate reader.", "values": [{"compound": "S=C(SSSSSSC(=S)N1CCCCC1)N1CCCCC1", "outcome": "inactive"}, {"compound": "Oc1cc(O)cc(O)c1", "outcome": "inactive"}, {"compound": "O=C(c1ccc(F)cc1)C1CCN(CCn2c(=S)[nH]c3ccccc3c2=O)CC1", "outcome": "inactive"}, {"compound": "Cc1ccc(N)nc1", "outcome": "inactive"}, {"compound": "COc1ccc([C@@H]2CC(=O)c3c(O)cc(O[C@@H]4O[C@H](CO[C@@H]5O[C@@H](C)[C@H](O)[C@@H](O)[C@H]5O)[C@@H](O)[C@H](O)[C@H]4O)cc3O2)cc1O", "outcome": "inactive"}, {"compound": "N[C@@H](CS)C(=O)O", "outcome": "inactive"}, {"compound": "CC(C)N(C)C", "outcome": "inactive"}, {"compound": "CN(C)Cc1ccccc1", "outcome": "inactive"}, {"compound": "Cc1ccccc1N1C(=O)c2cc(S(N)(=O)=O)c(Cl)cc2NC1C", "note": "(stereo not given)", "outcome": "inactive"}, {"compound": "CCCCCCCCCCCCCCCCCl", "outcome": "inactive"}, {"compound": "CC(C)(C)C(=O)NCCCC(=O)O", "outcome": "inactive"}, {"compound": "FC(F)(F)c1cccc(Cl)c1", "outcome": "inactive"}, {"compound": "COC(=O)NN", "outcome": "inactive"}, {"compound": "CC(C)CCC[C@@H](C)[C@H]1CC[C@H]2[C@@H]3CC[C@@H]4C[C@H](O)CC[C@]4(C)[C@H]3CC[C@]12C", "outcome": "inactive"}, {"compound": "CC(=O)N[C@@H](Cc1ccc(O)cc1)C(=O)O", "outcome": "inactive"}, {"compound": "CCOC(=O)/C=C/C(=O)OCC", "outcome": "inactive"}, {"compound": "C=CCSSSCC=C", "outcome": "inactive"}, {"compound": "O=C1c2ccccc2C(=O)c2c1ccc(O)c2O", "outcome": "inactive"}, {"compound": "O=C(N=NC(=O)OCc1ccccc1)OCc1ccccc1", "outcome": "inactive"}, {"compound": "CNC(=O)[C@H](Cc1c[nH]c2ccccc12)NC(=O)[C@@H](CC(=O)NO)CC(C)C", "outcome": "inactive"}, {"compound": "CC(CC(=O)O)CC(C)(C)C", "note": "(stereo not given)", "outcome": "inactive"}, {"compound": "O=C1OC(=O)C2CC=CCC12", "note": "(stereo not given)", "outcome": "inactive"}, {"compound": "OC(CCCN1CCCCC1)(c1ccccc1)c1ccccc1", "outcome": "inactive"}, {"compound": "Oc1ccc(C(O)CNCCCCCCNCC(O)c2ccc(O)c(O)c2)cc1O", "note": "(stereo not given)", "outcome": "inactive"}, {"compound": "COCCOC(=O)CC#N", "outcome": "inactive"}, {"compound": "Cc1onc(-c2c(Cl)cccc2Cl)c1C(=O)N[C@@H]1C(=O)N2[C@@H]1SC(C)(C)[C@@H]2C(=O)O", "outcome": "inactive"}, {"compound": "C[C@](N)(Cc1ccc(O)cc1)C(=O)O", "outcome": "inactive"}, {"compound": "NC(=O)CC[C@@H](N)C(=O)O", "outcome": "inactive"}, {"compound": "C[C@@H]1CC[C@@]2(OC1)O[C@H]1C[C@H]3[C@@H]4CC[C@H]5C[C@@H](O)CC[C@]5(C)[C@H]4CC(=O)[C@]3(C)[C@H]1[C@@H]2C", "outcome": "inactive"}, {"compound": "Nc1ccc(C(=O)O)c(O)c1", "outcome": "inactive"}, {"compound": "COc1ccc(C=NNC(=O)c2ccncc2)c(C(=O)O)c1OC", "outcome": "inactive"}, {"compound": "NCc1ccc(S(N)(=O)=O)cc1", "outcome": "inactive"}, {"compound": "COc1cc(Cl)ccc1Cl", "outcome": "inactive"}, {"compound": "Cc1cc(O)ccc1N", "outcome": "inactive"}, {"compound": "COc1ccc(C)cc1[N+](=O)[O-]", "outcome": "inactive"}, {"compound": "CS(=O)(=O)c1ccc([C@@H](O)[C@@H](COC(=O)CN)NC(=O)C(Cl)Cl)cc1", "outcome": "inactive"}, {"compound": "CCCCCCCC/C=C\\CCCCCCCC(=O)OCCCC", "outcome": "inactive"}, {"compound": "CC(C)NCC(O)COc1ccc(CCOCC2CC2)cc1", "note": "(stereo not given)", "outcome": "inactive"}, {"compound": "OCC(F)(F)F", "outcome": "inactive"}, {"compound": "Nc1ncnc2c1ncn2CCOCP(=O)(O)O", "outcome": "inactive"}]}]}
